According to PubChem BioAssay AID429 (Emory University Molecular Libraries Screening Center, 2006):
Screen size: about 64,000 compounds; about 220 (0.34%) were called active.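 The calls were made as follows: active = inhibition above 50%; inactive = the rest.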 Shown is part of a subset that was picked to be rich in actives.

What follows are molecules tested against Heat shock protein HSP 90-alpha (Homo sapiens) (UniProt P07900) (assay: Hsp90 geldanamycin-site probe displacement – cell lysate, fluorescence polarization, NCI-N417 lysate, primary screen (AID 429;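 also: 0% = tracer plus lysate wells and 100% = tracer alone without lysate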)). Conditions: NCI-N417 lysate Hsp90, Cy3B-geldanamycin FP displacement; at 30 µM; stronger effect = higher value.

SMILES	inhibition
CC12CCC(C(=O)N(CCC#N)CCC#N)(CC1=O)C2(C)C (configuration not stated)	-2.19% (inactive)
CC(=O)Oc1cc2c(C(=O)NCCN3CCOCC3)c(C)oc2c2ccccc12	91% (active)
Cc1ccc(C(c2sc3nc(C)nn3c2O)N2CCN(c3ccc(F)cc3)CC2)cc1 (configuration not stated)	2.37% (inactive)
O=C(O)CCC(=O)N(Cc1ccco1)c1nc(-c2ccccc2)cs1	-1.19% (inactive)
O=C(c1ccco1)N1CCN(C(=O)C2CC(c3ccc(Cl)c(Cl)c3)=NO2)CC1 (configuration not stated)	-2.91% (inactive)
C#CCCCNc1cc(OC)cc2cccnc12	-1.17% (inactive)
O=C(O)c1cscn1	-1.54% (inactive)
CC(C)(C)NCC(O)COc1cccc2[nH]c(=O)[nH]c12 (configuration not stated)	-2.65% (inactive)
CC(=O)c1ccc(-n2nnnc2SCC(=O)N2CCN(C(=O)c3ccco3)CC2)cc1	-0.68% (inactive)
C=CCNc1ncnc2ccc(Br)cc12	-2.85% (inactive)
COC(=O)[C@@H](NC(=O)NCc1cccc(OC)c1)C(C)C	-1.26% (inactive)
CS(=O)(=O)NCc1ccc(C(=O)NCc2ccccc2)cc1	-1.87% (inactive)
O=S(=O)(NCC1CCCO1)c1ccc2ccccc2c1 (configuration not stated)	-3.52% (inactive)
OC[C@H]1O[C@@H](n2cnc3c(N[C@H]4CC5CCC4C5)ncnc32)[C@H](O)[C@@H]1O (some centres not stated)	-1% (inactive)
O=C(O)C1CCCN(CCC=C(c2ccccc2)c2ccccc2)C1 (configuration not stated)	0.96% (inactive)
O=C(Nc1ccccc1-c1nnn(CC(=O)N2CCN(c3ccccc3)CC2)n1)c1cccs1	0.39% (inactive)
COc1ccc(-c2nnn(Cc3nc(N)nc(N4CCCCC4)n3)n2)cc1	2.3% (inactive)
CCCC(=O)N1CCc2[nH]c3ccccc3c2C1	-3.78% (inactive)
COc1ccc(-c2nc(CS(=O)CC(=O)N3CCc4ccccc4C3)c(C)o2)cc1 (configuration not stated)	0.64% (inactive)
Cn1cccc1C1(C(F)(F)F)NCCNC1=O (configuration not stated)	-0.05% (inactive)
N#C/C(=C\c1ccc(O)c(O)c1)C(=O)NCc1ccccc1	77.1% (active)
Cc1ccc(C)c(NS(=O)(=O)c2cc(Br)cnc2N)c1	0.39% (inactive)
